The source made the active and inactive calls.
What was measured:
Albumin (Bos taurus) = Albumin (Bos taurus) (UniProt P02769); test: compounds binding labelled BSA control protein – biochemical, small-molecule microarray, Alexa647 label, 635/667 nm fluorescence, artefact control for SMM control protein annotation, profiling panel (AID 1118); settings: BSA-A647 binding, fluorescence 635 nm, higher = more signal;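 note: score merges 667 nm emission intensity and signal-to-noise per printed compound spot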
[1] = probe aXIP binding to arrayed compounds – biochemical, NeuroSMM set, 635/667 nm fluorescence, primary screen (AID 1119); settings: small-molecule microarray, higher = more signal, called active from +8 up or from −8 down;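 note: probe is the protein aXip251-270 applied at 1 µg/mL to compound-printed slides; binding of probe to printed compounds measured as 667 nm fluorescence plus signal to noise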
[2] = probe aNOTCH3 binding on compound microarray – biochemical, small-molecule microarray, 635/667 nm fluorescence, primary screen (AID 1120); settings: higher = more signal;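 note: probe is a biotin-tagged antibody raised against NOTCH3 rather than NOTCH3 protein; score merges spot fluorescence near 667 nm with spot signal to noise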
[3] = probe aNOTCH2 binding on compound microarray – biochemical, small-molecule microarray, 635/667 nm fluorescence, primary screen (AID 1121); settings: higher = more signal;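 note: score merges feature fluorescence read at 667 nm with its signal to noise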
[4] = molecular target: Carbonic anhydrase 2 (Homo sapiens) (UniProt P00918); test: compounds binding carbonic anhydrase 2 – biochemical, small-molecule microarray, Alexa647-labelled CAII, profiling panel (AID 1122); settings: CAII-A647 binding fluorescence, higher = more signal
[5] = COS7 lysate on small-molecule microarray, probe aHis, 635 nm (AID 1123); settings: COS7 cell lysate, fluorescence, higher = more signal;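 note: z-score combines 667nm fluorescence intensity with signal-to-noise per printed compound spot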
[6] = probe aLAP1 signal on lysate-treated microarray – cell lysate, small-molecule microarray, COS7 lysate, primary screen (AID 1124); settings: probe aLAP1, fluorescence, higher = more signal;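 note: lysate comes from COS7 cells expressing LAP1 and is applied at 0.3 µg/mL; score merges spot fluorescence near 667 nm with signal-to-noise over triplicate slides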
Sam68 (KHDRBS1) = test: compounds binding KHDRBS1 protein – biochemical, small-molecule microarray, 635 nm fluorescence, primary screen (AID 1125); settings: higher = more signal;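 note: score merges 667 nm channel intensity with signal to noise over triplicate slides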
[7] = system: Chordin-like protein 2 (CHRDL2); test: compounds binding chordin-like 2 – biochemical, small-molecule microarray, 635 nm fluorescence, primary screen (AID 1126); settings: fluorescence 635 nm, higher = more signal;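 note: printed compound slides probed with Chrdl2 protein at 4 µg/mL for 1 h at 4 C; score merges 667 nm emission intensity with signal to noise over three replicate slides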
[8] = molecular target: Concanavalin-A (Canavalia ensiformis) (UniProt P02866); test: compounds binding concanavalin A lectin – biochemical, small-molecule microarray, Alexa647 label, 635 nm, artefact control for SMM control protein annotation, primary screen (AID 1127); settings: ConA-A647 binding fluorescence, higher = more signal;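 note: z combines 667 nm emission intensity with signal-to-noise across three replicate slides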
[9] = compounds binding Alexa647 anti-His antibody – biochemical, small-molecule microarray, 635 nm fluorescence, artefact control for SMM control protein annotation, primary screen (AID 1128); settings: higher = more signal;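 note: score merges feature fluorescence with signal-to-noise for each printed compound spot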
[10] = system: Human papillomavirus type 1a E7 protein (residues 1-88); test: HPV1a E7 small-molecule binders, primary screen, biochemical, small-molecule microarray, residues 1-88, 635 nm (AID 1129); settings: small-molecule microarray binding, fluorescence 635 nm; higher = more signal
[11] = molecular target: Focal adhesion kinase 1 (Homo sapiens) (UniProt Q05397); test: PTK2 protein binding on printed compound slides – biochemical, small-molecule microarray, 635/667 nm fluorescence, BSA, DTT, primary screen (AID 1130); settings: 635 nm fluorescence, higher = more signal;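 note: composite of spot emission at 667 nm and signal to noise over triplicate slides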
[12] = system: Fibrinogen (Alexa647-labelled); test: Alexa647-fibrinogen binding to printed small molecules – biochemical, small-molecule microarray, 635/667 nm fluorescence, artefact control for SMM control-protein annotation, profiling panel (AID 1131); settings: fibrinogen-A647 binding fluorescence, higher = more signal;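 note: z-score merges 667 nm fluorescence with per-spot signal-to-noise over triplicate slides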
[13] = molecular target: Follistatin (Homo sapiens) (UniProt P19883); test: FST protein binding to printed compounds – biochemical, small-molecule microarray, 635/667 nm fluorescence, primary screen (AID 1132); settings: 635 nm fluorescence, higher = more signal
[14] = molecular target: Fibroblast growth factor 2 (Homo sapiens) (UniProt P09038); test: basic fibroblast growth factor binding to printed compounds – biochemical, small-molecule microarray, 635/667 nm fluorescence, primary screen (AID 1133); settings: FGF2, fluorescence 635/667, higher = more signal
[15] = JC-1 mitochondrial potential readout, lung cancer cells – cell-based, A549, JC-1 fluorescence, basal, 24 h, 100 nL, profiling panel (AID 1138); settings: higher = more signal;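 note: A549 lung adenocarcinoma cells under basal conditions with no added stimulus; test concentration not given here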
Lefty1 = Lefty1 protein binding to printed compounds – biochemical, small-molecule microarray, 635/667 nm fluorescence, primary screen (AID 1139); settings: fluorescence 635/667, higher = more signal
[16] = system: wheat germ agglutinin (Triticum aestivum), Alexa647-labelled; test: Alexa647-WGA lectin binding to printed small molecules – biochemical, small-molecule microarray, 635/667 nm fluorescence, artefact control for SMM control-protein annotation, profiling panel (AID 1140); settings: WGA-A647 binding, 635 nm fluorescence, higher = more signal;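 note: score merges 667 nm feature emission with signal to noise over triplicate slides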
[17] = molecular target: Luciferin 4-monooxygenase (Photinus pyralis) (UniProt P08659); test: inhibition of purified Photinus pyralis luciferase – biochemical, luminescence, purified enzyme, 2006 set, primary screen (AID 1141); settings: purified firefly luciferase, SteadyGlo luminescence, 30 min; higher = more signal, called active from +8 up or from −8 down;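 note: cell-free assay with purified firefly luciferase at 100 ng per well in PBS; test concentration not given here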
Luciferin 4-monooxygenase (Photinus pyralis), sequence (P08659 whole entry, looked up): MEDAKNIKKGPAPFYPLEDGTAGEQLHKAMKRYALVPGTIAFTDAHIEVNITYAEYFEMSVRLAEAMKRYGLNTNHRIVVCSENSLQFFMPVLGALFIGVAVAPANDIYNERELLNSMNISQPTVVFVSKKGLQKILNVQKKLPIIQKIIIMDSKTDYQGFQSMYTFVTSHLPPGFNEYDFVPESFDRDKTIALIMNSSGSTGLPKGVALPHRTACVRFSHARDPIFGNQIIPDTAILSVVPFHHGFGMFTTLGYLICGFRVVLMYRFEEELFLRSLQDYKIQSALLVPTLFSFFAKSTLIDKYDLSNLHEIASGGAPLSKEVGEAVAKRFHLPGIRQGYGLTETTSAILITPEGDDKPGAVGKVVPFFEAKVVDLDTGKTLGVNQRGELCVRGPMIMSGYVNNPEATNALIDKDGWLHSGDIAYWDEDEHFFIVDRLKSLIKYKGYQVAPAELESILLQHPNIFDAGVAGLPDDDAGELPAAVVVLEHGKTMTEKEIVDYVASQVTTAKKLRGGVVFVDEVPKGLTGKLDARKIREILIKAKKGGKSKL

Concanavalin-A (Canavalia ensiformis), sequence (P02866 whole entry, looked up): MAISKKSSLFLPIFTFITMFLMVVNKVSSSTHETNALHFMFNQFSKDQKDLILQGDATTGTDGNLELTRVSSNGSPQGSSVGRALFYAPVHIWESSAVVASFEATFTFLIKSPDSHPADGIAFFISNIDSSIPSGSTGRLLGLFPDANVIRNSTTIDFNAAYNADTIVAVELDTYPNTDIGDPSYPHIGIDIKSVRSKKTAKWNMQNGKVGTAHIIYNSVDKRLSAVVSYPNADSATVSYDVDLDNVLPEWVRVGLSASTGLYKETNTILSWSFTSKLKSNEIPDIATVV
Focal adhesion kinase 1 (Homo sapiens), sequence (Q05397 whole entry, looked up): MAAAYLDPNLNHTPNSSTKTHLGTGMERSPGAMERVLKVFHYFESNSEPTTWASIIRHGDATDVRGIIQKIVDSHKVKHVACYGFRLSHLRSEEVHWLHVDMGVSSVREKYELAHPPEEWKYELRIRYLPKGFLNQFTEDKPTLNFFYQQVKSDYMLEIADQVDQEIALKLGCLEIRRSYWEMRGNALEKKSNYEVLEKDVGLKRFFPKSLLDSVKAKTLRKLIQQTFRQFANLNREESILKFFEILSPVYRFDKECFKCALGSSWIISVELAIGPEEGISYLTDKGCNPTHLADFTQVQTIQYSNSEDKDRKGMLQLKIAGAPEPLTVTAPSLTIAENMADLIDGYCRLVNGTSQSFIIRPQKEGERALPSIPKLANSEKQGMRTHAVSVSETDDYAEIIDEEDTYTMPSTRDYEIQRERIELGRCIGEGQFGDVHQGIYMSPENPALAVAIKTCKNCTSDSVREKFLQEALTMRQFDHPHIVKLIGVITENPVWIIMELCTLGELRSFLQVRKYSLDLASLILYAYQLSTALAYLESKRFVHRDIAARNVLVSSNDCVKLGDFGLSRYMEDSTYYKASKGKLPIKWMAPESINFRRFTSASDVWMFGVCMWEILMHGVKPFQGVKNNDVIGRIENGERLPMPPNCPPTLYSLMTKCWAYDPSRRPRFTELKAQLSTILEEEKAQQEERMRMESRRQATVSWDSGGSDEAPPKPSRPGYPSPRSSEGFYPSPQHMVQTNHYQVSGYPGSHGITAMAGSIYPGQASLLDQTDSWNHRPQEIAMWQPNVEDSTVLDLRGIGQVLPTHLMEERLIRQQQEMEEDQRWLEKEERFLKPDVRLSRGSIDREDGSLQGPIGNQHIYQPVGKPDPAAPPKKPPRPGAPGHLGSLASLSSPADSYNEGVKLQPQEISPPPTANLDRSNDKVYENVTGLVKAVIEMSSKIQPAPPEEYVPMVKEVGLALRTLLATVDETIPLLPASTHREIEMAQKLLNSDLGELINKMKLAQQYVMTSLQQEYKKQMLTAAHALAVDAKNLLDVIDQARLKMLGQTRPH
Fibroblast growth factor 2 (Homo sapiens), sequence (P09038 whole entry, looked up): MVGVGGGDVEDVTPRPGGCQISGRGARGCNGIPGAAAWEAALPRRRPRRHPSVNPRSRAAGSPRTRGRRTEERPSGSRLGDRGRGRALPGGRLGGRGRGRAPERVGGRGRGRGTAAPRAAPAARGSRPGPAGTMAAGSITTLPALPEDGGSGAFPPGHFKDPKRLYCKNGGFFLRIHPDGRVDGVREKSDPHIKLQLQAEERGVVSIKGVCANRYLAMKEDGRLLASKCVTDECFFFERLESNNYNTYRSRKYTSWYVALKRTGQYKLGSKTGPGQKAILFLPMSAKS
Albumin (Bos taurus), sequence (P02769 whole entry, looked up): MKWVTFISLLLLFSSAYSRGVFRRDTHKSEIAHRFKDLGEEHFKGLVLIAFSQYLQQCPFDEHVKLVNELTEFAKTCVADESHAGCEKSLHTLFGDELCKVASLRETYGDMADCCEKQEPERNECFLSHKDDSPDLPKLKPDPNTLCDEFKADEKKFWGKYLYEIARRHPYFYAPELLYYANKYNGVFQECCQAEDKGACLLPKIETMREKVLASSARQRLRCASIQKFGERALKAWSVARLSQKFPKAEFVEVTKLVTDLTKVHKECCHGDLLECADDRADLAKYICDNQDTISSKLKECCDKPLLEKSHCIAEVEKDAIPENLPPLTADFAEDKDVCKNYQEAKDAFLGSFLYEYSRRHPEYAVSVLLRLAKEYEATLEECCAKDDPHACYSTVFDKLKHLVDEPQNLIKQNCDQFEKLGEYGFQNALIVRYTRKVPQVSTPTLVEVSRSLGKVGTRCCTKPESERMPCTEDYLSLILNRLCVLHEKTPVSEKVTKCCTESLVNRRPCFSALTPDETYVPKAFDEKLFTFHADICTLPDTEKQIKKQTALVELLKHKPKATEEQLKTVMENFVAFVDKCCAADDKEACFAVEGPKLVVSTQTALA
Follistatin (Homo sapiens), sequence (P19883 whole entry, looked up): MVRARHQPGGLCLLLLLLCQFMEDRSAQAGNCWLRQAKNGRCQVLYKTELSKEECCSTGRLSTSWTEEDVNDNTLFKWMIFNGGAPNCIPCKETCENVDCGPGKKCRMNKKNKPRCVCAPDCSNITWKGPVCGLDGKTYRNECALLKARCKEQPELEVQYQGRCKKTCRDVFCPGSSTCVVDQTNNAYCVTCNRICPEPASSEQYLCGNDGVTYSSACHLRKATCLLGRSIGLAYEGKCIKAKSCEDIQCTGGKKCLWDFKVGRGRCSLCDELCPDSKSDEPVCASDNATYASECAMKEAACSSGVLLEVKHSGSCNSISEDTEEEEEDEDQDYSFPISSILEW

SMILES	composite z-score (Albumin (Bos taurus))	composite Z-score [1]	composite z-score [2]	composite z-score [3]	composite z-score [4]	composite z-score [5]	composite z-score [6]	composite z-score (Sam68 (KHDRBS1))	composite z-score [7]	composite z-score [8]	composite z-score [9]	composite z-score [10]	composite z-score [11]	composite z-score [12]	composite z-score [13]	composite z-score [14]	z-score [15]	composite z-score (Lefty1)	composite z-score [16]	z-score [17]
O=C1N(Cc2ccccc2)c2ccccc2C[C@@]12COC(c1ccc(OCCCO)cc1)=N2	0.809	-0.267 (inactive)	0.251	-0.0595	0.471	2.51	0.756	1.15	-0.366	0.582	1.55	1.21	0.75	0.785	1.3	0.326	0.0331	-0.319	0.98	-1.92 (inactive)
COCCOC(=O)N1C(=O)[C@@]2(c3cc(C#CC4(O)CCCCCC4)ccc31)[C@H](c1ccc(O)cc1)N1[C@H](c3ccccc3)[C@H](c3ccccc3)OC(=O)[C@H]1[C@@H]2C(=O)N1CCCCCCC1	0.304	-0.0498 (inactive)	0.295	-0.123	0.267	1.33	0.855	1.24	0.33	0.423	1.01	1.19	0.817	0.605	1.39	0.608	0.7	0.851	0.907	-0.552 (inactive)
CCCc1cc2c(n1CCc1ccc(Cl)cc1)C(C)C1CN(C(=O)c3ccccc3)C(C)(C(=O)OC)C21 (stereo not given)	1.03	0.313 (inactive)	0.201	0.203	0.862	2.94	1.07	1.03	-1.75	1.16	1.6	1.22	1.96	1.02	0.114	-1.41	1.25	-0.766	1.34	-0.548 (inactive)
COc1ccc([Si](C)(C)[C@@H]2[C@@H](CC(=O)N(CCO)Cc3ccccc3)O[C@]3(C(=O)N(Cc4ccc(I)cc4)c4ccccc43)[C@H]2C)cc1	-0.596	0.317 (inactive)	0.456	0.02	0.414	0.568	0.965	0.793	1.36	0.817	1.9	0.32	0.385	0.391	1.49	1.66	-0.472	1.53	-0.0349	0.249 (inactive)
COCCn1c(C(=O)N(C)C)cc2c1C[C@H]1CN(C(=O)c3ccccc3)[C@@](Cc3ccc(OC)cc3)(C(=O)OC)[C@@H]21	0.507	-0.0775 (inactive)	0.32	0.0323	0.659	2.94	0.294	0.914	-0.545	0.732	1.59	1.04	0.585	0.837	0.571	-0.226	1.66	-0.201	0.94	0.75 (inactive)
CO[C@H]1O[C@H](CO)[C@@H](OC(=O)Nc2ccc3c(c2)OCO3)[C@H](OC(=O)Nc2ccccc2-c2ccccc2)[C@H]1OC(=O)Nc1ccccc1-c1ccccc1	0.287	0.0432 (inactive)	0.214	0.084	0.687	2.27	0.869	1.29	-0.162	1.03	1.73	1.26	1.17	0.435	0.694	0.819	-0.559	-0.152	0.331	-1.22 (inactive)
O=C1C=C(c2ccccc2)C(=O)C2=C1CC([C@H]1Oc3ccccc3S(=O)(=O)N3CCC[C@@H]13)=CC2	0.0895	0.506 (inactive)	-0.0918	-0.0485	-0.248	-0.227	-0.247	0.13	0.121	0.0457	-0.105	0.154	-0.263	-0.472	0.316	0.669	-1.32	0.132	0.145	-1.49 (inactive)
O=C1O[C@H](c2ccccc2)[C@H](c2ccccc2)N2[C@H]1[C@@H](C(=O)O)[C@]1(C(=O)Nc3ccc(C#CCCO)cc31)[C@H]2c1ccc(OCCO)cc1	0.316	0.0388 (inactive)	0.0026	0.015	0.596	2.2	1.38	1.08	1.11	0.891	2.27	1.22	0.146	0.974	1.22	1.16	0.747	0.0897	1.17	-3.11 (inactive)
COC(=O)[C@@]1(Cc2ccc(F)cc2)[C@H]2c3cc(C(=O)N4CCCC4)n(Cc4ccccn4)c3C[C@H]2CN1C(=O)c1ccccc1	0.0228	-0.104 (inactive)	0.547	0.417	0.482	2.95	0.382	1.17	-0.22	0.627	1.58	1.25	1.01	0.903	0.37	-0.453	-0.0238	-0.2	-0.128	1.1 (inactive)
CC(C)(C)OC(=O)CC[C@]1(C(=O)NCC(O)CO)N=C(c2ccc(OCCCO)cc2)O[C@H]1c1ccccc1N=[N+]=[N-] (stereo not given in full)	1.02	1.33 (inactive)	0.163	0.149	0.719	3.53	1.03	0.723	0.0058	0.715	2.42	1.01	0.696	0.953	1.38	0.581	0.739	-0.41	1.3	-8.87 (active)
COCCOC(=O)N1C(=O)[C@@]2(c3ccccc31)[C@H](C(=O)N1CCN(c3ncccn3)CC1)[C@H]1C(=O)O[C@H](c3ccccc3)[C@H](c3ccccc3)N1[C@@H]2c1ccccc1OCCO	-0.448	0.196 (inactive)	0.102	-0.118	0.506	1.19	1.37	1.28	0.761	1.05	0.724	1.18	0.382	0.867	1.15	0.606	-0.531	1.02	0.272	-0.0896 (inactive)

Source: PubChem BioAssay
